The whole screen tested about 2,400 compounds, of which about 220 (9.2%) were called active. The sample as a whole holds a higher share of actives than the screen did. Unmarked numbers belong to inactive results.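 How the source made its calls: active means signal change above the mean of dofetilide-free buffer controls plus 3 SD, so a positive margin; inactive means the rest.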
Experiment: thallium signal changes without hERG – cell-based, CHO-K1 parental line, FluxOR thallium flux, counter-screen for hERG block protection project, confirmation (AID 1839);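 further: compounds applied alone with no dofetilide to cells lacking hERG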
Details: CHO-K1 parental cells, FluxOR thallium flux fluorescence; at 10 µM

SMILES | signal change vs control minus 3*SD hit threshold (margin above threshold, higher = more increase)
O=c1cc(-c2ccccc2)nc2c(-c3ccccc3)c(C(F)(F)F)[nH]n12 | 8.1% (active)
CCOc1cc(N2CCOCC2)c(OCC)cc1NC(=O)Cn1nc(C)c([N+](=O)[O-])c1C | -22.7%
Cc1c(C(=O)N/N=C/c2ccccn2)nnn1-c1nonc1N | -22.2%
CCC1CCCCN1C(=S)NC(=O)c1ccc([N+](=O)[O-])cc1 (configuration not stated) | -2.3%
Cc1nc(NCCc2ccc(S(N)(=O)=O)cc2)c2c(C)c(C)sc2n1 | -24.9%
CN(C)c1ccc(N=Nc2ccc(C(=O)O)cc2)cc1 | -27.2%
Cc1ccc(O)c(Sc2cc(C)ccc2O)c1 | -41.7%
C=CCNC(=S)NC(=O)c1ccc(C)c(Br)c1 | -26.8%
Cc1nc(NCc2cccnc2)c2c3c(sc2n1)CC(C)CC3 (configuration not stated) | 5.6% (active)
CCOC(=O)c1sc(NC(=S)NC(=O)c2ccco2)nc1C | -14.4%
CCc1ccc(NC(=O)C(=O)NNC(=O)COc2cccc(OC)c2)cc1 | -13.5%
Cc1ccc(C(=O)NC(C)c2ccc(C)c(C)c2)s1 (configuration not stated) | -19%
Cn1c(=S)[nH]c2sc3c(c2c1=O)CCC(C(C)(C)C)C3 (configuration not stated) | 32% (active)
CC1CCN(C(=S)NC(=O)c2cccs2)CC1 | -12%
COc1ccc(/C(C)=N/Nc2ccc(C(=O)O)cc2)c(OC)c1 | -36.2%
CN(C)c1ccc(C(CNS(=O)(=O)c2ccc([N+](=O)[O-])cc2)N2CCCC2)cc1 (configuration not stated) | -29%
COC(=O)c1ccc(C(=O)NC(=S)Nc2nc3c(s2)CCCC3)cc1 | 2% (active)
Cc1ccccc1-c1nnn(CC(=O)NCc2ccc3c(c2)OCO3)n1 | -37.1%
O=c1[nH]c(SCc2cccc(Cl)c2)nc2ccccc12 | -29.3%
Cc1[nH]n2c(=O)cc(C(C)(C)C)nc2c1-c1ccccc1 | -21.1%
CC(C)(C)NC(=O)C(=O)NNC(=O)c1ccccc1 | -23.3%

SMILES | signal change vs control minus 3*SD hit threshold (margin above threshold, higher = more increase)
CCN(CC)C(=S)NC(=O)c1ccc(OC)c(Br)c1 | -18.8%
Cc1ccc(NC(=O)C(=O)NNC(=O)c2ccccc2C)cc1Cl | 35% (active)
Cc1ccc2nc(NC(=S)NC(=O)c3cccs3)sc2c1 | -3.1%
Cc1[nH]n(-c2ccc(Cl)cc2)c(=O)c1/C=N/c1nnc(-c2ccccc2)s1 | 78.7% (active)
Cc1cccc(N=Cc2cc(Br)cc(Cl)c2O)c1 | 3.2% (active)
COc1ccc(NC(=S)Nc2ccccn2)cc1 | -35.9%
CCc1cc(=O)[nH]c(SCc2ccc(C)cc2)n1 | -28.5%
O=C(NC(=S)NCCc1ccccc1)c1cccc(Cl)c1 | -28.3%
Cc1csc2c(N3CCCCC3)ncnc12 | -19.8%
Cc1cc(C)c(NC(=O)C2CC3CCC2C3)c(C)c1 (configuration not stated) | -16.2%
O=C(O)c1ccc2c(c1)C(=O)N(c1cc([N+](=O)[O-])ccn1)C2=O | -24.2%
CCCn1c(CC)nc([N+](=O)[O-])c1S(=O)(=O)c1ccccc1 | -15.2%
COc1ccc(CCNC(=O)CSc2ccc3nnc(CCNC(=O)c4ccccc4)n3n2)cc1OC | -23.3%
Nc1ccc2c(c1)C(=O)C(=O)c1ccccc1-2 | -22.4%
CC(C)CC(=O)Nc1nc(=S)ss1 | -30.3%
S=c1[nH]nc(-c2cccs2)n1/N=C/c1c(Cl)cccc1Cl | -17.3%
CC(C)COc1ccc(-c2nn(-c3ccccc3)cc2C(=O)Nc2nccs2)cc1 | -25.4%
CCC1CCCCN1C(=S)NC(=O)c1cccs1 (configuration not stated) | -31.1%
CCOc1ccc2nc(N3C(=O)/C(=C/c4ccc(Cl)cc4)NC3=S)sc2c1 | -25%
S=c1nc[nH]c2c1sc1nc(-c3ccccc3)c3c(c12)CCCC3 | -5.5%
CC(C)(C)c1ccc(C(=O)NC(=S)Nc2nc3c(s2)CCCC3)cc1 | -9.2%

SMILES | signal change vs control minus 3*SD hit threshold (margin above threshold, higher = more increase)
Cc1ccc(C(=O)NC(=S)N(C)C2CCCCC2)cc1 | -21.2%
CCOC(=O)C1=NN(C(=O)c2ccccc2)C(O)(c2ccc(C)cc2)C1 (configuration not stated) | -27.5%
O=c1c2cc(Br)ccc2nc(-c2ccc([N+](=O)[O-])cc2)n1O | 6.7% (active)
CC(C)C(=O)Nc1ccc(NC(=O)CCc2ccccc2)cn1 | -33.7%
Nc1nnc(SCC(=O)OCc2ccc(F)cc2)s1 | -40.4%
CC(C)(C)NC(=O)C(=O)NNC(=O)COc1ccccc1 | -32.8%
O=C(NC(=S)N(CCc1ccccc1)CCc1ccccc1)c1ccco1 | -17.5%
CC12CCC(C(=O)OC3CCCCC3)(OC1=O)C2(C)C (configuration not stated) | -36.3%
CCOC(=O)c1c(NS(=O)(=O)c2ccc(Br)cc2)sc2c1CCC2 | 32.6% (active)
O=C(NC(=S)NNC(=O)c1cccs1)c1ccc(Br)o1 | -45.9%
COc1cccc(C(=O)CC(=O)C(=O)Nc2ccc(C)cc2Cl)c1 | -9.2%
CCCCOc1ccc(-c2c(C#N)c(N)[nH]c(=S)c2C#N)cc1 | -44.5%
COc1ccc2nc(N=Nc3c(O)ccc4ccccc34)sc2c1 | 1.7% (active)
Cc1cccc(C)c1NC(=O)Cn1cnc2c(=O)n(C)c(=O)n(C)c21 | -26.9%
COc1ccc(C(=O)NNC(=O)C(=O)Nc2cccc3ccccc23)cc1 | 12.2% (active)
CC(=O)c1ccc2c(c1)OCCOCCOCCO2 | -35.7%
COC(=O)c1sc(NC(=S)NC(=O)c2ccccc2F)nc1C | -6.2%
CCCCn1c(-c2csc(C(C)C)c2)n[nH]c1=S | -20.9%
COc1cc(NC(=O)c2ccccc2)c(OC)cc1NC(=O)Cc1ccc(Br)cc1 | -10.9%
CC1(C)CC(NC(=O)c2ccc(Cl)cc2Cl)CC(C)(C)N1 | -35.9%

Reference: PubChem BioAssay AID1839 (Johns Hopkins Ion Channel Center, 2009)
